# Reference: the supplement of paper PMC7530171
# Counter-ions that a name gives are not always drawn. ± gives the standard deviation.
# What was measured:
# THP-1 = THP-1 cell loss relative to DMSO control; higher = more host cell loss (toxicity); extreme values may be limits of the assay; conditions: 10 µM; 4 days; infection: M. tuberculosis H37Rv
# Experimental: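 OICR kinase inhibitor library screened in duplicate at 10 uM against M. tuberculosis-infected THP-1 macrophages, 4 days at 37 C. THP-1 cell loss (cytotoxicity or loss of adherence) was quantified from Hoechst-stained nuclei counts by high-content imaging and normalised to the 1% DMSO control; 100 = complete loss of host cells.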
# [1] = tested on: THP-1 macrophages infected with Mycobacterium tuberculosis H37Rv; test: intracellular M.tb growth inhibition relative to DMSO (0) and 4 uM bedaquiline (100); higher = stronger inhibition of intracellular bacterial growth; conditions: 10 µM; 4 days
# Experimental: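 OICR kinase inhibitor library screened in duplicate at 10 uM against THP-1 macrophages (PMA-differentiated) infected with M. tuberculosis H37Rv-pTEC27 (tdTomato RFP), 4 days at 37 C. Rows with complete host cell loss (placeholder inhibition 0, cell loss 100) were removed.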
SMILES,THP-1 cell loss (THP-1) [%],intracellular M.tb growth inhibition [1] [%]
COc1cc(Nc2ncc(F)c(Nc3ccc4c(n3)NC(=O)C(C)(C)O4)n2)cc(OC)c1OC,63.4 ± 52,-164 ± 230
Cc1cc(C=C2C(=O)C=CC2=O)cc(C)c1O,1.15 ± 1.6,
CC(C)c1cc(/C=C(\C#N)C(=O)NCCCc2ccccc2)cc(C(C)C)c1O [Tyrphostin SU 1498],30.1 ± 12,50.29 ± 0.083
OCCC#Cc1nc(-c2ccc(F)cc2)c(-c2ccncc2)n1CCCc1ccccc1,66.42 ± 0.12,14.2 ± 4.9
CN(C)c1cc2c(Nc3ccc4c(cnn4Cc4ccccc4)c3)ncnc2cn1,62.6 ± 18,
CCCS(=O)(=O)Nc1ccc(F)c(C(=O)c2c[nH]c3ncc(Cl)cc23)c1F,11.5 ± 14,30.7 ± 35
CSc1cccc(Nc2ncc3cc(-c4c(Cl)cccc4Cl)c(=O)n(C)c3n2)c1,100,
CNC(=O)c1cc(Oc2ccc(NC(=O)Nc3ccc(Cl)c(C(F)(F)F)c3)c(F)c2)ccn1,43.8 ± 13,50.6 ± 65
Cc1nc2sccn2c(=O)c1CCN1CCC(=C(c2ccccc2)c2ccc(F)cc2)CC1,0,58.1 ± 4.4
NCC(=O)Nc1ccc(-n2nc(C(F)(F)F)cc2-c2ccc3c(ccc4ccccc43)c2)cc1,33.1 ± 2.5,92.3 ± 8.1
COc1cc(Nc2ncc(F)c(Nc3ccc4c(n3)N(COP(=O)(O)O)C(=O)C(C)(C)O4)n2)cc(OC)c1OC,59.6 ± 57,11 ± 16
NC(=O)c1ccc(-c2nc(-c3ccccn3)c(-c3ccc4c(c3)OCO4)[nH]2)cc1,0.126 ± 0.18,17.9 ± 36
O=C(NOCC1CC1)c1cc(Br)c(F)c(F)c1Nc1ccc(I)cc1Cl,55.1 ± 9.2,
Oc1cccc(-c2nc(N3CCOCC3)c3oc4ncccc4c3n2)c1,24.3 ± 3.9,-62.7 ± 17
c1ccc(-c2[nH]ncc2-c2ccnc3ccccc23)nc1,0,
O=c1cc(N2CCOCC2)oc2c1ccc1ccccc12,24.4 ± 6.4,
C[C@]1(O)C[C@@H](c2nc(-c3ccc4ccc(-c5ccccc5)nc4c3)c3c(N)nccn32)C1,38.5 ± 4,39.2 ± 24
Nc1ccc(C(=O)Nc2cccc(-c3nc(N4CCOCC4)c4oc5ncccc5c4n3)c2)cn1,43 ± 2.2,17.6 ± 65
Nc1nccc(-c2ccc3noc(-c4ccc(Cl)cc4)c3c2)n1 [PIM 1 Inhibitor 2],9.99 ± 7.3,20.6 ± 8.4
O=C(CO)N1CCC(c2n[nH]c(-c3ccc(Cl)cc3)c2-c2ccncn2)CC1,11.1 ± 0.43,-135 ± 140

SMILES,THP-1 cell loss (THP-1) [%],intracellular M.tb growth inhibition [1] [%]
COc1cc(C[C@H]2C(=O)OC[C@@H]2Cc2ccc(OC)c(OC)c2)ccc1O [Arctigenin],35 ± 18,
COc1nccc(-c2c(-c3ccc(F)cc3)ncn2C2CCC(O)CC2)n1 (centres undefined),1.08 ± 1.5,1.01 ± 15
O=C(O)c1ccc2c3c1cccc3c(=O)n1c3ccccc3nc21 [STO-609 acetic acid],35.7 ± 5.5,
CC(=O)c1c(C)c2cnc(Nc3ccc(N4CCNCC4)cn3)nc2n(C2CCCC2)c1=O,30.5 ± 8.2,-126 ± 210
O=c1cc(-c2cccc3c2Sc2ccccc2S3)oc(N2CCOCC2)c1,26.6 ± 14,3.07 ± 24
COc1ccc(-c2ccc3c(N4CCOC[C@@H]4C)nc(N4CCOC[C@@H]4C)nc3n2)cc1CO,40.8 ± 2.5,-202 ± 240
CN1CC[C@H](c2c(O)cc(O)c3c(=O)cc(-c4ccccc4Cl)oc23)[C@H](O)C1 [Alvocidib],100,
CS(=O)(=O)CCNCc1nc(-c2ccc3ncnc(Nc4ccc(OCc5cccc(F)c5)c(Cl)c4)c3c2)cs1,37.5 ± 15,
Cc1ccc(C(=O)Nc2cccc(C(F)(F)F)c2)cc1-c1ccc2nc(NCCN3CCOCC3)ncc2c1,100,
Cc1[nH]c(/C=C2\C(=O)Nc3cc(-c4ccccc4)ccc32)c(C)c1CCC(=O)O,6.62 ± 9.4,-5.41 ± 25
Oc1cccc(-c2nc(N3CCOCC3)c3sccc3n2)c1 [PI3-Kinase a Inhibitor 2],62 ± 6.5,-170 ± 240
Cc1ccc(NC(=O)c2ccc(CN3CCN(C)CC3)cc2)cc1Nc1nc(-c2cccnc2)cs1 [Masitinib mesylate],62.9 ± 7.5,
Cc1cn(-c2cc(NC(=O)c3ccc(C)c(Nc4nccc(-c5cccnc5)n4)c3)cc(C(F)(F)F)c2)cn1 [Nilotinib],75.3 ± 35,-5.88 ± 8.3
COc1ccc(-c2cc3nccn3c(Nc3ncccc3C(N)=O)n2)cc1OC [BAY 61-3606 hydrochloride],100,
CC1=C(C(=O)Nc2cc3cn[nH]c3cc2F)C(c2ccc(C(F)(F)F)cc2)CC(=O)N1 (centres undefined),0,
COc1cc2nccc(Oc3ccc(NC(=O)NC4CC4)c(Cl)c3)c2cc1C(N)=O,20.6 ± 14,-42.3 ± 140
Cc1cnc(-c2cnc(NCCNc3ccc(C#N)cn3)nc2-c2ccc(Cl)cc2Cl)[nH]1,13.7 ± 5,7.29 ± 24
CNc1cc2c(Nc3cccc(Br)c3)ncnc2cn1,78.2 ± 5.8,30.2 ± 36
COc1cc(CCc2cc(NC(=O)c3ccc(N4CC(C)NC(C)C4)cc3)n[nH]2)cc(OC)c1 (centres undefined),45.7 ± 11,-216 ± 180
